Laboratory results taken from PubChem BioAssay AID709 (SRMLSC, 2007).
Hit rate of the full screen: of about 65,000 compounds, about 3,600 (5.5%) were called active.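 How the source made its calls: active means at 10 µM, mean starting fluorescence two-fold or more over control wells; inactive means the rest.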 For the sample, actives were picked, then their nearest neighbours and some compounds at random.

Test: intrinsic fluorescence of library compounds, ex339/em460 – biochemical, MLSMR library, data from DPM-DC assay, artefact control, profiling panel (AID 709);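 further: signal is the first read of a kinetic run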
Conditions: compound autofluorescence, ex339/em460 nm, NADH buffer; at 10 µM; stronger effect = higher value; 1 = no-compound wells, NADH background

Row | Compound | fluorescence fold increase
1 | NC(=O)COc1ccc2c3c(c(=O)oc2c1)CCCCC3 | 3.71 (active)
2 | C=CCSC1=C(C#N)C(c2cc(Br)c(O)c(OC)c2)CC(=O)N1 (stereo not given) | 1.07 (inactive)
3 | CC1=C(C(=O)Nc2ccc(Cl)cc2)C(c2ccco2)NC(=O)N1 (stereo not given) | 1.1 (inactive)
4 | O=S(=O)(NCCNS(=O)(=O)c1ccccc1)c1ccccc1 | 1.04 (inactive)
5 | CCCOP(=O)(c1ccc(N(C)C)cc1)C(O)c1cc(OC)c(OC)c(OC)c1 (stereo not given) | 1.13 (inactive)
6 | CCc1nc(Nc2ccc3nccnc3c2)c2oc3ccccc3c2n1 | 2.54 (active)
7 | CNC(=O)Nc1cc(C(C)(C)C)no1 | 1.07 (inactive)
8 | O=c1[nH]nc(Cc2ccccn2)c2ccccc12 | 1.07 (inactive)
9 | CCC(=O)Nc1nc(OC)cc(OC)n1 | 1.16 (inactive)
10 | COC(=O)c1sc(NC(=O)c2ccc(OC)cc2OC)nc1C | 2.06 (active)
11 | O=C(c1c(Cl)nc2sccn12)N1CCCc2ccccc21 | 1 (inactive)
12 | C=CCc1cccc2cc(C(=O)N3CCN(C(=O)OCC)CC3)c(=O)oc12 | 1.17 (inactive)
13 | CCCn1c(=NC(C)=O)c(C(=O)OCC)cc2c(=O)n3ccccc3nc21 | 3.86 (active)
14 | C=CCSc1nc2ccccc2[nH]1 | 1.11 (inactive)
15 | CCCS(=O)(=O)N1CCC(C(=O)NCCc2ccc(OC)c(OC)c2)CC1 | 1.09 (inactive)
16 | O=C(C1CCC(C(=O)N2CCCC2)CC1)N1CCCC1 (stereo not given) | 1.02 (inactive)
17 | CC(C)C(NC(=O)c1cccc(S(=O)(=O)N2CCOCC2)c1)C(=O)NCCc1ccccn1 (stereo not given) | 1.06 (inactive)
18 | Cc1cccn2c(=O)c3cc(C(=O)N4COCC4(C)C)n(C)c3nc12 | 4.96 (active)
19 | COc1ccc(N2C(=O)c3cccc4cccc(c34)C2=O)nn1 | 1.57 (inactive)
20 | CCOc1ccc(CNC(=O)C2CCC(=O)N2C2CCCC2)cc1OC (stereo not given) | 1.07 (inactive)
21 | O=C(c1cccs1)N1CCC(c2nc3ccccc3s2)CC1 | 1.04 (inactive)
22 | Clc1ccc(Cc2nnc(-c3cccs3)o2)cc1 | 1.11 (inactive)
23 | CC(Sc1nc2ccccc2c(=O)n1Cc1ccco1)C(=O)c1ccccc1 (stereo not given) | 1.1 (inactive)
24 | COc1ccccc1CNC(=O)Cn1cc2c(n1)CCCC2 | 1.13 (inactive)
25 | CCCOc1ccc2c3c(c(=O)oc2c1OCCC)CCC3 | 2.13 (active)

Row | Compound | fluorescence fold increase
26 | O=C(CN1CCN(C(=O)c2cccc(F)c2)CC1)Nc1ccccc1F | 1.17 (inactive)
27 | CCOC(=O)CSc1nnc(NC(=O)c2cccc(S(=O)(=O)N3CCCCC3)c2)s1 | 1 (inactive)
28 | Cc1ccccc1NC(=O)NCc1ccco1 | 1.12 (inactive)
29 | O=C(NCc1ccccn1)Nc1ccc(F)cc1 | 1.14 (inactive)
30 | CCOC(=O)CN1C(=O)C(O)(CC(=O)c2ccccn2)c2ccccc21 (stereo not given) | 1.04 (inactive)
31 | Cc1cc(C)n(-c2nc(SCC(=O)N3CCCC3)c3c4c(sc3n2)CCCC4)n1 | 1.3 (inactive)
32 | CCOC(=O)c1ccn(-c2nc(-c3ccco3)cc(C(F)(F)F)n2)n1 | 2.09 (active)
33 | COc1ccc(OC)c(C(=O)c2coc3ccc(O)c(CN4CCOCC4)c23)c1 | 1.03 (inactive)
34 | O=C(Nc1cccc(OCC(=O)N2CCOCC2)c1)C1CCCCC1 | 1.05 (inactive)
35 | CN1CCN(S(=O)(=O)c2ccc3[nH]cc(C(=O)O)c(=O)c3c2)CC1 | 2.17 (active)
36 | COc1ccc(CSc2nc(N3CCOCC3)c3c(c2C#N)CC(C)(C)OC3)cc1 | 1.08 (inactive)
37 | CC(CNC(=O)c1ccc(Br)o1)NC(=O)c1ccc(Br)o1 (stereo not given) | 1.02 (inactive)
38 | CCn1nc(C(=O)OCC(=O)N2c3ccccc3CC2C)c2ccccc2c1=O (stereo not given) | 1.05 (inactive)
39 | O=C(CSc1nc(-c2ccco2)cc(C(F)(F)F)n1)N1CCc2ccccc2C1 | 1.1 (inactive)
40 | CCOC(=O)c1cc2n(c1C)-c1ccccc1C2=O | 1.02 (inactive)
41 | CC(=O)c1cc(C#N)c(SCC(=O)C(C)(C)C)nc1C | 1.08 (inactive)
42 | O=C(COC(=O)c1ccc(Oc2ccccc2)cc1)Nc1nnc(-c2ccccc2)o1 | 1.19 (inactive)
43 | Cc1noc(COc2ccccc2OCC(O)CNC(C)(C)C)n1 (stereo not given) | 1.04 (inactive)
44 | Cc1nn(-c2ccccc2)c2c1C(=O)NC(=O)C(C)(C)C2 | 1.03 (inactive)
45 | CCn1c(SCC(=O)NCc2ccco2)nnc1-c1ccc(N)cc1 | 1.1 (inactive)
46 | CC1(C)CC(=O)c2cc(OCC(=O)NCC3CCCO3)ccc2O1 (stereo not given) | 5.06 (active)
47 | CCN(c1ccccc1)S(=O)(=O)c1cccc(C(=O)O)c1 | 0.98 (inactive)
48 | CCOC(=O)c1nc(N)sc1C(=O)OCC | 1.12 (inactive)
49 | C=CCc1cccc2cc(C(=O)OCC)c(=O)oc12 | 1.21 (inactive)
50 | COc1cc(C(=O)Nc2nccs2)cc(OC)c1OC | 1.09 (inactive)

Row | Compound | fluorescence fold increase
51 | CC(C)(C)n1nnc(CCc2nnn(C(C)(C)C)n2)n1 | 1.09 (inactive)
52 | Cc1noc(C)c1COC(=O)Cn1c(C)nc2ccccc21 | 1.09 (inactive)
53 | CC(Nc1nc(N2CCCC2)nc2ccccc12)c1ccccc1 (stereo not given) | 2.43 (active)
54 | CC(=O)Nc1cccc(-c2cnc3ccccc3n2)c1 | 1.09 (inactive)
55 | CC(C)NC(=O)CCCn1c(=S)[nH]c2cc3c(cc2c1=O)OCO3 | 1.07 (inactive)
56 | COc1ccc(CCNC(=O)c2ccc3c(c2)NC(=O)C(N2CCOCC2)S3)cc1OC (stereo not given) | 1.05 (inactive)
57 | COc1ccc(CCn2c(=N)c(C(=O)NCc3ccco3)cc3c(=O)n4cccc(C)c4nc32)cc1 | 1.64 (inactive)
58 | COc1ccc(-c2nnc(SCC(=O)c3cccs3)o2)c(OC)c1 | 1.12 (inactive)
59 | CC(C)NS(=O)(=O)c1ccc(NC(=O)c2cccnc2)cc1 | 1.03 (inactive)
60 | Cc1ccc(C(=O)NCC2CCCO2)o1 (stereo not given) | 1.14 (inactive)
61 | O=C(O)C1CCN(S(=O)(=O)N2CCOCC2)CC1 | 1.1 (inactive)
62 | O=c1cc(Cn2nnc(-c3ccc(Cl)cc3)n2)nc2sccn12 | 1.22 (inactive)
63 | COc1ccc(-c2nn3c(-c4ccccc4)nnc3s2)cc1OC | 1.69 (inactive)
64 | COc1cccc(-n2cc3c(c2-c2ccccc2)c(=O)n(C)c(=O)n3C)c1 | 2.35 (active)
65 | CN1CCCc2cc(C#N)c(=O)[nH]c21 | 2.4 (active)
66 | CCN(CC(=O)NC(C)C)C(=O)CCNC(=O)c1ccc(Cl)cc1 | 1.13 (inactive)
67 | Cc1ccc(C(=O)Nc2nnc(-c3cccs3)s2)cc1C | 3.04 (active)
68 | Nc1cc(=O)nc(SCc2ccccc2)n1Cc1ccco1 | 1.05 (inactive)
69 | O=C(NC1CCCC1)c1ccc(Br)s1 | 1.08 (inactive)
70 | CCc1c(C)sc(NC(=O)c2ccc(Br)o2)c1C(=O)OC | 2.8 (active)
71 | CCc1c(C)nc(N2CCN(Cc3ccccc3)CC2)[nH]c1=O | 1.06 (inactive)
72 | Cc1ccc2c(c1)N(C(=O)CCC(=O)N1CCc3ccccc3C1)CCO2 | 1.17 (inactive)
73 | Cc1ccc(C)c(NC(=O)CSc2nnc(Cc3cccn3C)n2-c2ccc(F)cc2)c1 | 1.08 (inactive)
74 | CN(C(=O)COc1ccccc1)c1nnc(-c2ccncc2)s1 | 5 (active)
75 | CC1(C)CC(=O)C(C2=NC(C)(C)Cc3ccccc32)=C(O)C1 | 1.05 (inactive)

Row | Compound | fluorescence fold increase
76 | C=CCNC(=O)c1ccc(C)c(Br)c1 | 1.08 (inactive)
77 | O=c1c(-c2ccc3c(c2)OCCO3)c(C(F)(F)F)oc2cc(O)cc(O)c12 | 1.07 (inactive)
78 | CCOc1ccc2[nH]c(=O)c(CN(CCCO)C(C)=O)cc2c1 | 3.27 (active)
79 | Cc1noc(C)c1CSc1nnc2ccc3ccccc3n12 | 1.17 (inactive)
80 | COc1ccccc1NC(=O)CN1CCN(S(=O)(=O)c2ccc(Br)cc2)CC1 | 1 (inactive)
81 | Cc1coc2c(O)cc3c(c12)OC1(N2CCCCC2)C(=O)NCCCC31 (stereo not given) | 1.1 (inactive)
82 | CCc1nnc(NC(=O)c2c(O)c3c([nH]c2=O)CCCC3)s1 | 1.12 (inactive)
83 | Cc1occc1C(=O)Nc1nnc(-c2ccncc2)s1 | 2.2 (active)
84 | CN1CCc2c(sc3c2c(NCc2ccco2)nc2nnnn23)C1 | 2.08 (active)
85 | O=c1c2ccccc2oc2nc(C3CCCCC3)n(Cc3ccco3)c(=O)c12 | 1.14 (inactive)
86 | CCOCC(=O)Nc1sc2c(c1C(=O)OCC)CCCC2 | 1.11 (inactive)
87 | Cc1occc1C(=O)Nc1nnc(C2CCCCC2)s1 | 1.04 (inactive)
88 | CCCc1nc2ccccc2c(C(=O)OCc2nnc(-c3cc(OC)c(OC)c(OC)c3)o2)c1CC | 1.12 (inactive)
89 | Cc1ccc(C(=O)N2CCN(C3CCCCC3)CC2)s1 | 1.14 (inactive)
90 | CSc1nc(N)c(C#N)c(-c2ccccc2Cl)c1C#N | 1.19 (inactive)
91 | Cc1ccc(C(=O)CS(C)(=O)=O)cc1 | 1.35 (inactive)
92 | CC(=O)Oc1cc2c(C(=O)NCCN3CCOCC3)c(C)oc2c2ccccc12 | 1.19 (inactive)
93 | C/C(O)=C\c1nc(=O)c2c(C)cc(C)nc2n1-c1ccccc1 | 1.08 (inactive)
94 | CCOc1ccc(C2C(C(=O)NC)=C(C)Nc3nc4ccccc4n32)cc1OC (stereo not given) | 1.15 (inactive)
95 | N/C(=N\c1nc2ccccc2o1)NC(=O)C(Cc1ccccc1)N1C(=O)c2ccccc2C1=O (stereo not given) | 1.09 (inactive)
96 | O=C(NCc1ccco1)c1cccn2c(=O)c3cc(Br)ccc3nc12 | 2.53 (active)
97 | CC1(C)CC(=O)NC=C(c2ccccc2)C1 | 1.06 (inactive)
98 | COc1ccc(C2C3=C(OC(C)=O)c4ccccc4C3=Nc3c2c(=O)n(C)c(=O)n3C)cc1 (stereo not given) | 1.09 (inactive)
99 | c1ccc(Nc2n[nH]nc2-c2ccccc2)cc1 | 1.07 (inactive)
100 | Cc1cccc(NC(=O)CN2CCCN(S(=O)(=O)c3ccc(Br)s3)CC2)c1 | 1.1 (inactive)
